Source: PubChem BioAssay (The Scripps Research Institute Molecular Screening Center)
Shown are actives, neighbours in structure and some others; about 3.4% of the full set was active somewhere.
FBW7 act – activators of human E3 ligase FBW7; AlphaScreen FBW7–phospho-cyclin E peptide binding, activator screen; normalized activity (activation), % at 26.1 µM; 650,000 tested, 0.13% active; AID 1259310; in the data active = normalized activity above about 1.9%;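 also: purified mutant Fbw7 with reduced substrate affinity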
TEAD-YAP inh – TEAD-YAP interaction inhibition; HEK-TIYL cells, TEAD-Gal4/YAP UAS-luciferase luminescence; inhibition, % at 9.12 µM; 640,000 tested, 1.4% active; AID 1259422; in the data active = inhibition above about 32%;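 also: 0% = median of test compound wells and 100% = reference inhibitor wells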
MITF inh – blocks human microphthalmia-associated transcription factor; O75030; AlphaScreen MITF homodimerization, bead proximity signal; inhibition, % at 2.6 µM; 650,000 tested, 0.91% active; AID 1259374; in the data active = inhibition above about 50%;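 also: 0% = vehicle wells with protein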
GPR151 activ – activates the human receptor GPR151. 650,000 tested, 1% active. Q8TDV0. PathHunter beta-arrestin GPR151 cells, luminescence. AID 1508602. activation, % at 11.2 µM; in the data active = activation above about 4.9%;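 also: 0% = median of compound wells and 100% = cells with positive control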
Active calls of the source: *.

What do the screens show for `CCOC(=O)c1cnc2ccc(C)cc2c1NCCN1CCOCC1`?
FBW7 act: 0; TEAD-YAP inh: -6; MITF inh: -2; GPR151 activ: -1

Results for O=C(N/N=C/c1cccc(O)c1)C1C2CCCCC21 (stereo not drawn) ?
FBW7 act: 0; TEAD-YAP inh: 60*; MITF inh: -4; GPR151 activ: -1

How did CCOCCn1c(=NC(=O)c2cccc(OC)c2OC)sc2ccccc21 do in these assays?
FBW7 act: 0; TEAD-YAP inh: 74*; MITF inh: 11; GPR151 activ: -5

Results for Cc1ccccc1C(=O)/C(C#N)=N/Nc1c(C)n(C)n(-c2ccccc2)c1=O ?
FBW7 act: -1; TEAD-YAP inh: 20; MITF inh: 70*; GPR151 activ: 0

Results for O=C(Nc1ccc(C23CC4CC(CC(c5ccccc5)(C4)C2)C3)cc1)c1cc([N+](=O)[O-])ccc1Cl ?
FBW7 act: 0; TEAD-YAP inh: 59*; MITF inh: 11; GPR151 activ: -2

What do the screens show for `COc1cc(NC(=O)c2cccc(-c3cccc(N)c3)n2)cc(OC)c1OC`?
FBW7 act: 0; TEAD-YAP inh: 34*; MITF inh: -1; GPR151 activ: 3

What do the screens show for `COc1ccc(Cc2nnc(Nc3cccc(Cl)c3)[nH]c2=O)cc1`?
FBW7 act: 0; TEAD-YAP inh: 34*; MITF inh: 3; GPR151 activ: 1

Results for Cc1ccc(S(=O)(=O)N/N=C/c2sc3ccccc3c2O)cc1 ?
FBW7 act: 0; TEAD-YAP inh: 51*; MITF inh: 22; GPR151 activ: -1

Results for Cc1cc(C)nc(NS(=O)(=O)c2ccc(NC(=O)CSc3nc(C)cc(C)c3C#N)cc2)n1 ?
FBW7 act: 0; TEAD-YAP inh: 0; MITF inh: 7; GPR151 activ: 1

What do the screens show for `CCNc1cc(N(CC)CCO)c2noc3c2c1C(=O)c1ccccc1-3`?
FBW7 act: -1; TEAD-YAP inh: 7; MITF inh: 47; GPR151 activ: -2

Results for CCc1cc(CC)c2c(=O)c3ccccc3sc2c1 ?
FBW7 act: 0; TEAD-YAP inh: 3; MITF inh: 8; GPR151 activ: -1

How did COc1ccc(OC)c(Nc2ncnc3c2cnn3-c2cccc(C)c2)c1 do in these assays?
FBW7 act: 0; TEAD-YAP inh: 42*; MITF inh: -8; GPR151 activ: 0

How did Cc1nc2ccccn2c1-c1csc(Nc2ccc(Cl)cc2)n1 do in these assays?
FBW7 act: 0; TEAD-YAP inh: 44*; MITF inh: 8; GPR151 activ: 0

How did CC(C)c1ccc2oc(-c3ccc(NC(=O)COc4ccccc4)cc3)nc2c1 do in these assays?
FBW7 act: 0; TEAD-YAP inh: 69*; MITF inh: -3; GPR151 activ: -1

What do the screens show for `CCOc1ccc(S(=O)(=O)Nc2cc3c4c(oc3c3ccccc23)CCCC4)cc1`?
FBW7 act: 0; TEAD-YAP inh: 49*; MITF inh: -9; GPR151 activ: -1

Results for COc1cc(C)c(C(C)C)cc1S(=O)(=O)N1CCN(c2ccc(F)cc2)CC1 ?
FBW7 act: 0; TEAD-YAP inh: 2; MITF inh: -10; GPR151 activ: 0

How did Cc1ccc(Nc2nc(=O)[nH]nc2C)cc1Cl do in these assays?
FBW7 act: 0; TEAD-YAP inh: 1; MITF inh: 13; GPR151 activ: 1

How did CCOc1ccccc1NC(=O)c1c(NCc2sccc2C)sc2c1CCCC2 do in these assays?
FBW7 act: 0; TEAD-YAP inh: 6; MITF inh: 8; GPR151 activ: 1

Results for CC(=O)c1cccc(-c2nc(NCc3cccnc3)c3ncn(C(C)C)c3n2)c1 ?
FBW7 act: 0; TEAD-YAP inh: 59*; MITF inh: 3; GPR151 activ: 4

What do the screens show for `O=c1nc(SCc2cccc3ccccc23)c2c(n1CCCO)CCCC2`?
FBW7 act: 0; TEAD-YAP inh: 1; MITF inh: -11; GPR151 activ: 0

What do the screens show for `CCCOc1ccc(C(=O)NC(=S)Nc2ccccn2)cc1`?
FBW7 act: 0; TEAD-YAP inh: 51*; MITF inh: -12; GPR151 activ: -3

How did CCOc1cccc(/C=N/NC(=O)c2cccnc2)c1O do in these assays?
FBW7 act: 0; TEAD-YAP inh: 15; MITF inh: 70*; GPR151 activ: 0

How did CCc1cc2c(cc3c(=O)n(CC(=O)NCc4cccc(Br)c4)ncn32)s1 do in these assays?
FBW7 act: 0; TEAD-YAP inh: -13; MITF inh: -18; GPR151 activ: 0

How did COc1cc(N2CCOCC2)ccc1Nc1cc(NCc2ccccc2)c(C(F)(F)F)cn1 do in these assays?
FBW7 act: 0; TEAD-YAP inh: -1; MITF inh: 10; GPR151 activ: -1

Results for FC(F)(F)c1cc(Cn2c3ccccc3c3nc4ccccc4nc32)cc(C(F)(F)F)c1 ?
FBW7 act: 2.4*; TEAD-YAP inh: 4; MITF inh: -3; GPR151 activ: -1

What do the screens show for `COc1ccc(-n2nc(C(=O)NCC(=O)Nc3cc(OC)c(OC)c(OC)c3)c3ccccc3c2=O)cc1OC`?
FBW7 act: 0; TEAD-YAP inh: 49*; MITF inh: 5; GPR151 activ: 1

What do the screens show for `COc1ccc(-c2cc(N3CCOCC3)ncn2)cc1`?
FBW7 act: 0; TEAD-YAP inh: -73; MITF inh: -8; GPR151 activ: -1

Results for O=c1c2c(nc(SCc3ccccc3)n1Cc1ccccc1)-c1ccccc1CC21CCCCC1 ?
FBW7 act: 0; TEAD-YAP inh: 7; MITF inh: 5; GPR151 activ: 1

Results for CC(=O)Nc1cccc(NC(=O)c2ccc([N+](=O)[O-])cc2Cl)c1 ?
FBW7 act: 0; TEAD-YAP inh: 0; MITF inh: 16; GPR151 activ: 0

Results for CCC(=O)Nc1ccc2c(c1)C(=O)N(C1CCCCC1)C2=O ?
FBW7 act: 0; TEAD-YAP inh: -13; MITF inh: -1; GPR151 activ: 0

Results for O=C(CCc1ccccc1)Nc1ccc(-c2cn[nH]c2)cc1 ?
FBW7 act: 0; TEAD-YAP inh: -27; MITF inh: -1; GPR151 activ: 1

Results for Cc1nc(NC(=O)/C=C/c2ccccc2)sc1C(=O)NCc1ccccc1 ?
FBW7 act: 0; TEAD-YAP inh: -5; MITF inh: 2; GPR151 activ: 1

How did CCCOc1ccc(C2NC(=O)NC(C)=C2C(=O)OCc2ccc3c(c2)OCO3)cc1 (stereo not drawn) do in these assays?
FBW7 act: 0; TEAD-YAP inh: 55*; MITF inh: -11; GPR151 activ: 2

How did CC1=CC(=C2C(=O)c3ccccc3C2=O)C=C(C)N1C(C)C do in these assays?
FBW7 act: 0; TEAD-YAP inh: 67*; MITF inh: 18; GPR151 activ: -5
